In article PMC7862700, “An all-to-all approach to the identification of sequence-specific readers for epigenetic DNA modifications on cytosine”:

Experiments:
Experiment in all cases: DAPPL (digital affinity profiling via proximity ligation, sequencing); 10 mM Tris-HCl pH 7.5, 50 mM NaCl, 1 mM DTT, 4% glycerol, room temperature, 30 min; GST-TFs on glutathione beads, 16-mer random dsDNA library, 0.1% formaldehyde crosslink after washing; high values mean tight binding
Conditions in all cases: protein: recombinant; tags: N-terminal GST; dsDNA, one strand shown
FLI1 = molecular target: T1, FLI1 (Homo sapiens, UniProt Q01543 1-452)
T1 sequence: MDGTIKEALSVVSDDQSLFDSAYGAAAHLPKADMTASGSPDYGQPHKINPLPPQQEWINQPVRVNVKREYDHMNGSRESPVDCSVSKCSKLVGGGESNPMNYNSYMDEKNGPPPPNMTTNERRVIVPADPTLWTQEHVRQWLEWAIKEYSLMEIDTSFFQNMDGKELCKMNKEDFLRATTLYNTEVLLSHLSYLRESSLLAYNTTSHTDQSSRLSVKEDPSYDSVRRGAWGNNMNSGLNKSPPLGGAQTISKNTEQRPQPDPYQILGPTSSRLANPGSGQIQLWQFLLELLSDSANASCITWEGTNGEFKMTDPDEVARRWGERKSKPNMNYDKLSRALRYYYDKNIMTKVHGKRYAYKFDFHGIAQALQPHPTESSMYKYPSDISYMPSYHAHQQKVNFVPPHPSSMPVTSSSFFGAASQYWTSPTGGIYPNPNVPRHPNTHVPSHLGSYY
Procedure, shortened: (§1)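 Binding signal is defined as a hexamer's read frequency for one factor over its frequency for the tag-only sample. To obtain reads, GST-fused human transcription factors were expressed in yeast, captured on glutathione beads, barcoded with DNA and pooled with that sample. Pools met 200 nmole of a 16-mer random double-stranded DNA library in Tris/NaCl/DTT/glycerol buffer for 30 min at room temperature before washing, 0.1% formaldehyde crosslinking, proximity ligation (BsaI/T4 ligase, 1 h, 37 °C), PCR and Illumina NextSeq500 sequencing.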

ELK1 = molecular target: T2, ELK1 (Homo sapiens, UniProt P19419 1-428)
T2 sequence: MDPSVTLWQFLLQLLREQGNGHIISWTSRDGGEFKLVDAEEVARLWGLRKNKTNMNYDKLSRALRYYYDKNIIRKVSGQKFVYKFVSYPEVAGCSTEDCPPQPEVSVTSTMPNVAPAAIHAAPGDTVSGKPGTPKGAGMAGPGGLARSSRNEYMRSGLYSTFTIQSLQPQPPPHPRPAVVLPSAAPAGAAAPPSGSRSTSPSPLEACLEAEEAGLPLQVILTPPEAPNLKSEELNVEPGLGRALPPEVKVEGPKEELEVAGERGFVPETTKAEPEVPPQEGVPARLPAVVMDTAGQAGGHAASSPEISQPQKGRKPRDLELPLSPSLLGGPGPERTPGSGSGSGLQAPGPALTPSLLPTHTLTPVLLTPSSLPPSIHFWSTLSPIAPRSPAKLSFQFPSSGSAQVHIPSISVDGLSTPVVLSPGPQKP
Procedure, shortened: as §1

GABPA = molecular target: T3, GABPA (Homo sapiens, UniProt Q06546 1-454)
T3 sequence: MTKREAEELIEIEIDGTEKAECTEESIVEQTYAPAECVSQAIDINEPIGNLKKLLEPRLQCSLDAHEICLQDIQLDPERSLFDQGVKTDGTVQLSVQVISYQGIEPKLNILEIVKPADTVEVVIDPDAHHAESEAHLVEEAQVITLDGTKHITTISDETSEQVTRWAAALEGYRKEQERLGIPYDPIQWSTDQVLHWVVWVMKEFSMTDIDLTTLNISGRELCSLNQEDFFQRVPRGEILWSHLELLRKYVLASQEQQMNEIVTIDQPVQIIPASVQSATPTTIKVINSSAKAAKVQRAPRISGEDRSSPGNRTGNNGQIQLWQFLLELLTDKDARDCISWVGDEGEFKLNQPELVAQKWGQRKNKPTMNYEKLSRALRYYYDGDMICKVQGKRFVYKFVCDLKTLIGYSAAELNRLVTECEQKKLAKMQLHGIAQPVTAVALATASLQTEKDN
Procedure, shortened: as §1

ERG = molecular target: T4, ERG (Homo sapiens, UniProt P11308 1-479)
T4 sequence: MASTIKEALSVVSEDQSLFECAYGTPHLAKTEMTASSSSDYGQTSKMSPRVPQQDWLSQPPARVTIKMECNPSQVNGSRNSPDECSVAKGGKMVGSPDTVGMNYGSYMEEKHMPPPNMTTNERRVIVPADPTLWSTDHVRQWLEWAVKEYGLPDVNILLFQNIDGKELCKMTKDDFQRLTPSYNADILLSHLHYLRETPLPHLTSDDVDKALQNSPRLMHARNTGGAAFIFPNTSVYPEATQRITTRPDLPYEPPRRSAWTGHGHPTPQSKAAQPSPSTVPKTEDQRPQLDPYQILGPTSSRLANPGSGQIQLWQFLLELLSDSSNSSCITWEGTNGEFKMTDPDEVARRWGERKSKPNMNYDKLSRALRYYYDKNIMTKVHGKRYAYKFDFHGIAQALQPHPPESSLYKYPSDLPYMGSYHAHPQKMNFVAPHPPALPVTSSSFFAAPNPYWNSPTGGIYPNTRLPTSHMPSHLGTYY
Procedure, shortened: as §1

ELF1 = ELF1 (Homo sapiens, UniProt P32519 1-619)
Procedure, shortened: as §1

EHF = molecular target: T5, EHF (Homo sapiens, UniProt Q9NZC4 1-300)
T5 sequence: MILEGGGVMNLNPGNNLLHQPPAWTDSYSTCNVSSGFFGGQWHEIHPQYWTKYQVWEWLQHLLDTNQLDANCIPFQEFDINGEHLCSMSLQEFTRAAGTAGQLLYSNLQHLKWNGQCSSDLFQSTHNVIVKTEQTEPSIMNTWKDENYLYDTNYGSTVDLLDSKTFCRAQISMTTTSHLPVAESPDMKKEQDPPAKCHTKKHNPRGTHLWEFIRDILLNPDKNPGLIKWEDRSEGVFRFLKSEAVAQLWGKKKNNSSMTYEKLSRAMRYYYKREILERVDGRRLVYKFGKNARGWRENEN
Procedure, shortened: as §1

SPIB = SPIB (Homo sapiens, UniProt Q01892 1-262)
Procedure, shortened: as §1

ELK3 = molecular target: T6, ELK3 (Homo sapiens, UniProt P41970 1-407)
T6 sequence: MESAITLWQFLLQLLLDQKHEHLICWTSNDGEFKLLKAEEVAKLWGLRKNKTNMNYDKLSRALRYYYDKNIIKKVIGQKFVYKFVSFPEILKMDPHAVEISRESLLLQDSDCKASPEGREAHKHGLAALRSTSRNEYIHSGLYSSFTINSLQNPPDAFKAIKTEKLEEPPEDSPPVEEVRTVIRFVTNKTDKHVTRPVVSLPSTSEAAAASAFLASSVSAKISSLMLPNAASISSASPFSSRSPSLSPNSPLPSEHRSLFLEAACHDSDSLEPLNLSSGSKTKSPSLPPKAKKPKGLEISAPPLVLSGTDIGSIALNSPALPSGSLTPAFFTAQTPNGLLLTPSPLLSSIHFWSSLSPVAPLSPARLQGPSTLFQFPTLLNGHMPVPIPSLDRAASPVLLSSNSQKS
Procedure, shortened: as §1

FEV = molecular target: T7, FEV (Homo sapiens, UniProt Q99581 1-238)
T7 sequence: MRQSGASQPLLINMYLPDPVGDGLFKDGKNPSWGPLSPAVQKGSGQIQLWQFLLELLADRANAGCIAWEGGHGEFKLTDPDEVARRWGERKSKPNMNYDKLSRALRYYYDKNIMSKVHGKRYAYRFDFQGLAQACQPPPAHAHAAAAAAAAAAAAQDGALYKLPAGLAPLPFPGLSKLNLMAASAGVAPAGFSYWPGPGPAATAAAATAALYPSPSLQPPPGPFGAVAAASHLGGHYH
Procedure, shortened: as §1

ETV5 = ETV5 (Homo sapiens, UniProt P41161 1-510)
Procedure, shortened: as §1

SPIC = molecular target: T8, SPIC (Homo sapiens, UniProt Q8N5J4 1-248)
T8 sequence: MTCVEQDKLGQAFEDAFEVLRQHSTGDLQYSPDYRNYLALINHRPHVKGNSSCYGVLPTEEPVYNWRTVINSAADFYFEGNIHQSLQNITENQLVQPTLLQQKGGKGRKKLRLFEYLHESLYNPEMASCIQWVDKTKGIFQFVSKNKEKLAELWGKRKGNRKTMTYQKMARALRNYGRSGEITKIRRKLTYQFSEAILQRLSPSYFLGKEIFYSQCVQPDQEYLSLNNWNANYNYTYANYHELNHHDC
Procedure, shortened: as §1

ELF4 = ELF4 (Homo sapiens, UniProt Q99607 1-663)
Procedure, shortened: as §1

ELK4 = molecular target: T9, ELK4 (Homo sapiens, UniProt P28324-2 1-405)
T9 sequence: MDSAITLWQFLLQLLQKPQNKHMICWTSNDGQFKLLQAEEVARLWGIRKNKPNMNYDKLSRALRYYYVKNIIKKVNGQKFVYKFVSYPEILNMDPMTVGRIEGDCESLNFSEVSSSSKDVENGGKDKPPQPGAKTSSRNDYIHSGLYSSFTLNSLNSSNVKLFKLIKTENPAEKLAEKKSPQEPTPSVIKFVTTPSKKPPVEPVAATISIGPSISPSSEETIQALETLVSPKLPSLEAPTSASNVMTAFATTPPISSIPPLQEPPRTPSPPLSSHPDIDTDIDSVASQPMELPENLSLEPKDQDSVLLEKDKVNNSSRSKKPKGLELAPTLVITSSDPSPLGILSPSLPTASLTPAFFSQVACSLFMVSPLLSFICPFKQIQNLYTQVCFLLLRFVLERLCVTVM
Procedure, shortened: as §1

ETV2 = molecular target: T10, ETV2 (Homo sapiens, UniProt O00321 1-342)
T10 sequence: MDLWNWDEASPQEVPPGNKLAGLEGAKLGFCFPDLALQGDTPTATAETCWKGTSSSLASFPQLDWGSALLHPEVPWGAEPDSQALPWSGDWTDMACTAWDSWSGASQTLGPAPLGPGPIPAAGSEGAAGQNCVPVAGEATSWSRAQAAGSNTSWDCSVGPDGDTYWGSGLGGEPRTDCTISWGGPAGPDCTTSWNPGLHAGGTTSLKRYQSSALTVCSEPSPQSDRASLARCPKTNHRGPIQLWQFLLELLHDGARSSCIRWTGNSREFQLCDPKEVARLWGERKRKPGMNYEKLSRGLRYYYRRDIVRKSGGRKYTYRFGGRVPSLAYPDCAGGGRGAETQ
Procedure, shortened: as §1

ETV1 = ETV1 (Homo sapiens, UniProt P50549 1-477)
Procedure, shortened: as §1

SPI1 = SPI1 (Homo sapiens, UniProt P17947 1-270)
Procedure, shortened: as §1

ELF3 = molecular target: T11, ELF3 (Homo sapiens, UniProt P78545 1-371)
T11 sequence: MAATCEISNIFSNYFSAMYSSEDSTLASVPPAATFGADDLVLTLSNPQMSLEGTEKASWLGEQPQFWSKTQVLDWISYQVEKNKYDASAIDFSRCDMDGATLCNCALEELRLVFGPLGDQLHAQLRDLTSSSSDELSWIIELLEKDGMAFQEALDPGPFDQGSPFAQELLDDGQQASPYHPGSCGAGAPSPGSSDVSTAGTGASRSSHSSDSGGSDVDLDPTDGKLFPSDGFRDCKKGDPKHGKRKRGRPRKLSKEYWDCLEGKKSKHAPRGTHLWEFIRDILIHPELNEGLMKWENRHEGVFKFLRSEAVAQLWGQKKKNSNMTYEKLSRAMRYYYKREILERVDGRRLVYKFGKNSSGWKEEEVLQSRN
Procedure, shortened: as §1

ELF1, sequence (P32519 whole entry): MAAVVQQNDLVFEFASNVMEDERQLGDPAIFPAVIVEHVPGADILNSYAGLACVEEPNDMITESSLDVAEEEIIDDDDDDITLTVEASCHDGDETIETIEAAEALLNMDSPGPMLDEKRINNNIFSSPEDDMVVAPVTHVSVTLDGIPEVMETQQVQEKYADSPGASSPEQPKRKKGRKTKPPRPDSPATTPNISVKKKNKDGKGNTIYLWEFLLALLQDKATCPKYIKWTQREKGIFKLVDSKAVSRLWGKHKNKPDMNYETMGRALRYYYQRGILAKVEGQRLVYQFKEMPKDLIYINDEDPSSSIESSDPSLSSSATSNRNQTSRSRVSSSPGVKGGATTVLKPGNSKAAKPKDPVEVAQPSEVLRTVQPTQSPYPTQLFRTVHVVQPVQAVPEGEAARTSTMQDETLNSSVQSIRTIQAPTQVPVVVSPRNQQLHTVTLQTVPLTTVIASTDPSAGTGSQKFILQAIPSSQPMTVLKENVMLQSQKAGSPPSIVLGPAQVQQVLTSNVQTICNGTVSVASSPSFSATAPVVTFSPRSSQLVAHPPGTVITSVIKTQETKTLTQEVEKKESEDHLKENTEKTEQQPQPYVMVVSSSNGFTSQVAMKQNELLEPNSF
SPIB, sequence (Q01892 whole entry): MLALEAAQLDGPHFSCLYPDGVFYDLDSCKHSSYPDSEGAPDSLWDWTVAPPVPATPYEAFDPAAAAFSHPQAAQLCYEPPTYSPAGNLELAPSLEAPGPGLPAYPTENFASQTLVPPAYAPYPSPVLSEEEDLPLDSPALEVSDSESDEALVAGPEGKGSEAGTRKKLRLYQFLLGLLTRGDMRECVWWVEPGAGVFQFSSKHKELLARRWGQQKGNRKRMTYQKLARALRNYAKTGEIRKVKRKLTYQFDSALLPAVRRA
ETV1, sequence (P50549 whole entry): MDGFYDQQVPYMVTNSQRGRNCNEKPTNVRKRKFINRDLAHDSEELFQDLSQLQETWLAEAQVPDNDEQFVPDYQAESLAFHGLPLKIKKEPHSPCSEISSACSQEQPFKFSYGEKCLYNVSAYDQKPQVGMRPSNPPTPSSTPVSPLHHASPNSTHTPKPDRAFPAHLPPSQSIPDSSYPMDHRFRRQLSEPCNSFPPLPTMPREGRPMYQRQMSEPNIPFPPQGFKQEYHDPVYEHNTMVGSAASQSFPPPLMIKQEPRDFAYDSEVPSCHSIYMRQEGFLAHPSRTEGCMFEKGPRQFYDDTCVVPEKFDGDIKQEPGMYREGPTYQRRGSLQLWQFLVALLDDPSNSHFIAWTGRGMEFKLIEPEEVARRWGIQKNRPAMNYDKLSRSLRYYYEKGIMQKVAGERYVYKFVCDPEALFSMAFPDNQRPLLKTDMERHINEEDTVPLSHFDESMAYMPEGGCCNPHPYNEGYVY
ELF4, sequence (Q99607 whole entry): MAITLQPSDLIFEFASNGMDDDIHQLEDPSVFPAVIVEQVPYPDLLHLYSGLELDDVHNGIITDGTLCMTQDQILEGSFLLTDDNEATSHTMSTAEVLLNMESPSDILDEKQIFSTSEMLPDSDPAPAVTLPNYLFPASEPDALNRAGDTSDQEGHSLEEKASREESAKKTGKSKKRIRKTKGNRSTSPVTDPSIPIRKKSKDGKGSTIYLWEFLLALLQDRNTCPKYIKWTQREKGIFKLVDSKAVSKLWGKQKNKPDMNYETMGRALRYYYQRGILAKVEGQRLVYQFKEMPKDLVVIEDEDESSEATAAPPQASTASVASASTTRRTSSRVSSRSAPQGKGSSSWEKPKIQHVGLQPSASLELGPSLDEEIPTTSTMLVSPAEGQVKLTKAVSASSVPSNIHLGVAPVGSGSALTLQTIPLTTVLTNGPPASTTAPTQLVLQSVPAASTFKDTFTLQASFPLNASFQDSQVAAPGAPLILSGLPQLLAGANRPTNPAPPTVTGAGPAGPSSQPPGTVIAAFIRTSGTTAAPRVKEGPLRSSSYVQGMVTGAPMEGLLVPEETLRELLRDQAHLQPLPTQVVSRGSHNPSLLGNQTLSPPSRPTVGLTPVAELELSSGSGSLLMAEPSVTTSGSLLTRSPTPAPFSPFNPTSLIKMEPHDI
ETV5, sequence (P41161 whole entry): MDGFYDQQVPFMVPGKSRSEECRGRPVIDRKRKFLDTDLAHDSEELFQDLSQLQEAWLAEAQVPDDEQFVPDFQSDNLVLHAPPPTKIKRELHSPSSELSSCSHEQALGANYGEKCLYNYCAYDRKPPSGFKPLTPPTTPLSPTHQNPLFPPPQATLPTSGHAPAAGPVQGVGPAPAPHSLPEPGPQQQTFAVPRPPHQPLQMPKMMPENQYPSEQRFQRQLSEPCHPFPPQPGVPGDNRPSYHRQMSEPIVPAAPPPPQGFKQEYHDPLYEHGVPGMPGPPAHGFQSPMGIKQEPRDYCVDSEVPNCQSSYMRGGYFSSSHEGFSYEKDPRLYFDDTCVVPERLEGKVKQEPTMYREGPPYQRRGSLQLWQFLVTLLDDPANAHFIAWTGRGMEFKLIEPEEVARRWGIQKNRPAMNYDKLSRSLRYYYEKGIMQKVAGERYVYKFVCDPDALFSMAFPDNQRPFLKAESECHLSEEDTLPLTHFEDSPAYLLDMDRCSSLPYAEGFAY

Sequence | binding signal (FLI1) | binding signal (ELK1) | binding signal (GABPA) | binding signal (ERG) | binding signal (ELF1) | binding signal (EHF) | binding signal (SPIB) | binding signal (ELK3) | binding signal (FEV) | binding signal (ETV5) | binding signal (SPIC) | binding signal (ELF4) | binding signal (ELK4) | binding signal (ETV2) | binding signal (ETV1) | binding signal (SPI1) | binding signal (ELF3)
GCGCCC | 1.07 fold enrichment (6-mer frequency, TF over GST control) | 1.1 fold enrichment (6-mer frequency, TF over GST control) | 1.11 fold enrichment (6-mer frequency, TF over GST control) | 1.13 fold enrichment (6-mer frequency, TF over GST control) | 1.11 fold enrichment (6-mer frequency, TF over GST control) | 1.03 fold enrichment (6-mer frequency, TF over GST control) | 1.09 fold enrichment (6-mer frequency, TF over GST control) | 1.18 fold enrichment (6-mer frequency, TF over GST control) | 1.08 fold enrichment (6-mer frequency, TF over GST control) | 1.04 fold enrichment (6-mer frequency, TF over GST control) | 1.01 fold enrichment (6-mer frequency, TF over GST control) | 1.19 fold enrichment (6-mer frequency, TF over GST control) | 1.02 fold enrichment (6-mer frequency, TF over GST control) | 1.02 fold enrichment (6-mer frequency, TF over GST control) | 1.05 fold enrichment (6-mer frequency, TF over GST control) |  | 
AAGTTG | 1.09 fold enrichment (6-mer frequency, TF over GST control) | 1.07 fold enrichment (6-mer frequency, TF over GST control) | 1.1 fold enrichment (6-mer frequency, TF over GST control) | 1.08 fold enrichment (6-mer frequency, TF over GST control) | 1.08 fold enrichment (6-mer frequency, TF over GST control) | 1.14 fold enrichment (6-mer frequency, TF over GST control) | 1.1 fold enrichment (6-mer frequency, TF over GST control) | 1.11 fold enrichment (6-mer frequency, TF over GST control) | 1.05 fold enrichment (6-mer frequency, TF over GST control) | 1.16 fold enrichment (6-mer frequency, TF over GST control) | 1.08 fold enrichment (6-mer frequency, TF over GST control) | 1.14 fold enrichment (6-mer frequency, TF over GST control) | 1.12 fold enrichment (6-mer frequency, TF over GST control) |  | 1.02 fold enrichment (6-mer frequency, TF over GST control) | 1.13 fold enrichment (6-mer frequency, TF over GST control) | 1.12 fold enrichment (6-mer frequency, TF over GST control)
